# Screening results (PubChem BioAssay)
# Sampled rows, rich in hits. Any-hit rate of the full collection: about 1.7%.
# ALOX15 inhib = inhibitors of human 15-lipoxygenase (ALOX15). P16050. purified 15hLO-1, xylenol orange hydroperoxide absorbance. Potency, µM (titrated, usually from 57.1 µM), without a hit: top-dose activity change, negative = inhibition, most hits filed as inhibitors. hit rate 1.4% among 74,000. AID 887; further: on the % scale 0 is the no-effect control and ±100 the full control effect; nearly all actives have a fitted effect of over 55% in size
#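 Purified human 15hLO-1 (40 nM) in 25 mM Hepes pH 7.5, 0.01% Triton X-100, preincubated 15 min RT with compound, then 50 uM arachidonic acid for 6 min. Hydroperoxide read by ferrous/xylenol orange, 30 min; 573/405 nm absorbance ratio gave progress.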
# ERK AVP inh = inhibitors of vasopressin-stimulated ERK signaling pathway | HEK293-V1b, vasopressin-stimulated pERK AlphaScreen | Potency, µM (top dose mostly 57.5 µM), for the others: at the top dose activity, negative = inhibition, most hits filed as inhibitors | hit rate 0.99% among 72,000; further: on the % scale 0 is the no-effect control and ±100 the full control effect; nearly all actives have a fitted effect of over 55% in size
#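 V1b-HEK293 cells; cpd 30 min 37C; 25 nM vasopressin 5 min; lyse 10 min; AlphaScreen beads 5 hr RT. Normalized to DMSO basal and 25 nM vasopressin; AC50 by Hill fit.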
# Caspase-7 inhib = caspase-7 (human) inhibition, allosteric or competitive; Potency, µM (series often up to 57.5 µM), for inactives: top-dose activity change, negative = inhibition, most hits filed as inhibitors; P55210; recombinant caspase-7, Ac-DEVD-AFC fluorescence rate; hit rate 0.02% among 75,000; active means well fitted inhibition curve with a large enough effect in the main read-out, with a control signal flat, not every such curve was filed as active; inconclusive means small, poorly fitted or top-dose-only effect, or a change in a side signal; further: % of control where 0% means no effect
# ALOX15B inhib = blocks human 15-lipoxygenase 2 activity; O15296; purified 15hLO-2, xylenol orange hydroperoxide absorbance; Potency, µM (top dose mostly 57.1 µM), for the others: top-dose activity change, negative = inhibition, actives largely listed as inhibitors; hit rate 0.56% among 110,000; further: on the % scale 0 is the no-effect control and ±100 the full control effect; nearly all actives have a fitted effect of over 60% in size
#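 Enzyme 50 nM, AA 45 uM, 25 mM Hepes pH 7.5 + 0.01% Triton X-100; cpd preinc 15 min RT, rxn 90 min RT; stop/detect with 200 uM XO + 300 uM Fe(II) in 50 mM H2SO4, 30 min; A573/A405.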
# Caspase-1 inhib = blocks human caspase-1 allosterically or competitively; Caspase-1 enzyme, Ac-WEHD-AFC fluorogenic rate; hit rate 0.03% among 75,000; Potency, µM (top dose mostly 57.5 µM), for inactives: top-dose activity change, negative = inhibition, hits mostly inhibitors; P29466;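 further: plate controls were vehicle for no effect and no substrate for full effect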
# An asterisk follows results filed as active; ? = inconclusive; nt = not tested or not shown; [ ] = remark or other dose. Unless noted, the call rests on the fitted dose curve; in most records, active means well fitted curve in the direction sought with a large enough effect; inconclusive means small, poorly fitted or top-dose-only effect, or another doubt; inactive means no such curve, though single readings can be large; an effect the other way counts as inactive or inconclusive. Potency means the concentration at half of the fitted maximal effect.
SMILES,ALOX15 inhib,ERK AVP inh,Caspase-7 inhib,ALOX15B inhib,Caspase-1 inhib
COC(=O)c1cc(Cc2ccc(N)c(C(=O)OC)c2)ccc1N,25.1µM*,-24.8%,-3.2%,2.2%,-0.9%
COC(=O)c1cc[n+](CC(=O)c2ccccc2)cc1,nt,nt,nt,-7.1%,nt
COc1cc2ncnc(Nc3cccc(Cl)c3)c2cc1OC,?,20µM*,-1.3%,50.6%,4.0%
CC(C)C(=O)Cc1ccc2ccccc2n1,3.1%[11.4 µM],-7.4%[11.5 µM],-0.2%[11.5 µM],-8.1%[11.4 µM],-2.2%[11.5 µM]
CCOc1ccc(NS(=O)(=O)c2ccc3[nH]cc(C(=O)NC(C)CC)c(=O)c3c2)cc1 (stereo unspecified),25.1µM*,-12.9%,1.4%,14.0%,1.1%
O=C(c1cc(-c2ccco2)nn1-c1cccc(Cl)c1)N1CCCCC1,7.94µM*,16.7%,-9.3%,?,-4.1%
O=C(O)c1cc(-c2ccncc2)nc2ccccc12,11.2%[11.4 µM],12.9%[11.5 µM],2.1%[11.5 µM],7.6%[11.4 µM],1.9%[11.5 µM]
Cc1cc(-c2nnc(-c3cc4ccccc4oc3=O)o2)c(C)n1-c1ccccc1,-11.6%,-4.8%,?,-18.9%,nt
CCn1c(C(=O)NCCCc2ccccc2)cc2sccc21,20µM*,nt,-2.7%,nt,-3.9%
Cc1noc(C)c1C(=O)N1CCC2(CC1)CN(c1cccc(-c3ccccc3)c1)C2,-11.5%,?,-2.9%,5.9%,-6.5%
COc1ccc2c(c1)OC/C(=C/c1ccc(OC)c(OC)c1)C2=O,-4.7%,15.8µM*,-16.1%,-11.8%,-10.1%
C=CCn1c(C)cc(C(=O)CSc2nc3ccccc3[nH]2)c1C,nt,nt,nt,8.5%,nt
CCC(C(=O)NCc1ccco1)N(C(=O)CNS(=O)(=O)c1ccccc1)C1CCCCC1 (stereo unspecified),nt,nt,nt,-6.4%,nt
CC(CN(C)C)NC(=O)c1ccc(-n2c(=O)c(=O)[nH]c3ccccc32)cc1 (stereo unspecified),-0.3%,nt,-2.0%,nt,-2.6%
Cc1cnc(CNc2cc(-c3ccoc3)ncn2)cn1,-11.5%,-1.4%,?,13.6%,-19.4%
C1=C(c2ccccc2)CCN(c2ncnc3nc[nH]c23)C1,25.1µM*,nt,-1.6%,4.5%,0.7%
Cc1ccc(NC(=O)CN2C(=O)S/C(=C/c3ccc(-c4cc(C(=O)O)ccc4C)o3)C2=O)cc1C,nt,nt,nt,20µM*,nt
CCCCc1ccc(C2C(C#N)=C(N)SC(N)=C2C#N)s1,0.794µM*,-14.1%,?,12.6µM*,nt
O=C(Nc1ccc(N2CCN(C(=O)c3ccco3)CC2)c(Cl)c1)c1cc2ccccc2o1,-15.6%,7.94µM*,-6.9%,-13.2%,-6.5%
O=C(Nc1ccc(CN2CCOCC2)cc1)c1ccc(-c2ccc(Br)cc2)o1,-23.3%,31.6µM*,0.1%,4.9%,-4.0%
COc1cc(CN2CCC(C(=O)N3CCCC(C)C3)CC2)cc(OC)c1O (stereo unspecified),nt,nt,nt,-14.3%,nt
CCOC(=O)c1ccc(N/C=C2\CCCCC2=O)cc1,nt,nt,nt,-0.8%,nt
CCOC(=O)c1ccc(NC(=O)c2cccc(S(=O)(=O)N3CCOCC3)c2)cc1,-19.3%,5.01µM*,-1.2%,-5.3%,-4.1%
C=C(C)C(O)/C=C/c1ccccc1OC (stereo unspecified),4.0%[11.4 µM],10.9%[11.5 µM],-1.8%[11.5 µM],nt,-0.1%[11.5 µM]
Cn1c(C(=O)N2CCCC(C(=O)NCCCc3ccccc3)C2)cc2sccc21 (stereo unspecified),-11.9%,20µM*,0.0%,2.9%[2.29 µM],-2.0%
SMILES,ALOX15 inhib,ERK AVP inh,Caspase-7 inhib,ALOX15B inhib,Caspase-1 inhib
COCCNC(=O)[C@H](C)/C=C(\c1cccnc1)C(NC(=O)OCc1ccccc1)c1ccc(C(=O)OC)cc1 (stereo partly specified),-6.7%,24.6%,0.0%,16.8%,-1.0%
COC(=O)[C@@H]1CC[C@H](C)[C@@H](c2ccc(C)cc2)N1C(=O)c1ccc(/C=N\O[C@@H](C)c2cc(-c3c(C)cc(C)cc3C)no2)cc1,32.1%[11.4 µM],-8.1%[11.5 µM],-0.6%[11.5 µM],nt,-10.5%[11.5 µM]
Cc1ccc(/C=N/c2sc3c(c2C#N)CCC3)o1,nt,nt,nt,-23.5%,nt
CN(C)c1ccc(N2CN=C3SCC(=O)N3C2)cc1,nt,nt,nt,15.8µM*,nt
CC1(C)O[C@H]2O[C@@H]([C@H](O)CON3C(=O)c4ccccc4C3=O)[C@H](O)[C@H]2O1,1.8%[11.4 µM],-5.7%[11.5 µM],1.5%[11.5 µM],nt,-1.3%[11.5 µM]
CCOC(=O)C1CCN(C(=O)Nc2ccc3c(c2)nc(C)n3C)CC1,1.6%,-3.8%,0.2%,1.4%,0.1%
CN(C)Cc1ccccc1-c1nc(NCc2cccs2)c2ccccc2n1,2.9%,39.8%,-4.4%,12.7%,-3.9%
C=C(C)CSc1nc(N)c(C#N)c(-c2ccc(C)cc2)c1C#N,31.6µM*,65.0%,-12.5%,?,-6.7%
N[C@H](Cc1ccc(F)cc1)C(=O)O,-1.2%,7.5%,0.9%,-9.6%,-0.4%
Nc1nc(Cl)nc2c1ncn2[C@@H]1O[C@@H](CO)[C@@H](O)[C@H]1O,7.0%,12.6µM*,-0.5%,1.2%,-2.8%
Cc1cc(S(=O)(=O)Nc2ccccc2C(=O)O)ccc1F,-1.0%,nt,-1.8%,nt,-2.2%
CCOC(=O)c1ccc(NC(=O)CCc2nc(-c3ccccc3Cl)no2)cc1,-23.2%,?,-6.2%,6.3%,-2.1%
CCCC1C(C(=O)OCC)=C(C)NC(C)=C1C(=O)OCC,-2.7%,nt,-6.7%,-0.2%,-4.0%
CCN(CC)S(=O)(=O)c1cc(C(=O)OCC(=O)c2ccc3c(c2)NC(=O)CO3)ccc1F,-4.6%,31.6µM*,-6.2%,-4.0%,-3.7%
CS(=O)(=O)c1ccc([C@H](O)[C@H](CF)NC(=O)C(Cl)Cl)cc1,3.7%[25.6 µM],14.9%[25.7 µM],-1.3%[25.7 µM],-0.1%[25.6 µM],0.1%[25.7 µM]
O=C(O)c1ccc2c(c1C(=O)O)C(=O)OC2(c1ccc(O)cc1)c1ccc(O)cc1,-2.0%[11.4 µM],4.7%[11.5 µM],-1.4%[11.5 µM],10.3%[11.4 µM],1.0%[11.5 µM]
OCc1ccccc1,-5.1%,13.4%,0.5%,-6.0%,-2.2%
CCCCCC1=C2CNC(CC(C)C)(C(=O)OC)C=C2C(C)C1=O (stereo unspecified),nt,6.7%,-11.0%,-17.0%,-5.8%
CCOC(=O)C(C(=O)OCC)c1cc(Br)c2noc3c2c1C(=O)c1ccccc1-3,-18.9%,25.1µM*,-26.1%,?,-15.5%
COC(=O)C1=C(C)N(Cc2ccccc2)C2=C(C(C)=O)C(c3ccccc3)[C@@](O)(C(=O)OC)C(=O)N2C1c1ccccc1 (stereo partly specified),8.8%[11.4 µM],18.0%[11.5 µM],2.6%[11.5 µM],nt,-1.3%[11.5 µM]
CS(=O)(=O)N1CCC2(CC1)CN(c1ccccn1)C2,9.9%,-8.2%,-0.5%,1.7%,1.0%
O=C(Nc1ccc2nc(-c3ccco3)c(-c3ccco3)nc2c1)N1CCCCCC1,5.01µM*,?,?,-16.3%,nt
COC(=O)c1ccc(NC(=O)C2CCCN2S(=O)(=O)c2ccc(C)cc2)cc1 (stereo unspecified),-3.2%,25.1µM*,-1.6%,nt,2.5%
CCCCCCCCO,0.2%,-0.5%,-1.0%,-10.3%,-0.1%
N#Cc1c(-c2ccccc2)cc(-c2ccco2)c(C#N)c1N,7.94µM*,?,?,?,nt
